Source: PubChem
ssDAF12 agonist: S. stercoralis DAF-12 nuclear receptor activators, primary screen, cell-based, luminescence, HEK293, GRIP1 co-expression, lit1-tk-luc. HEK293 ssDAF-12/GRIP1 lit1-tk-luc reporter; % of 3 µM dafachronic acid response. Nuclear hormone receptor DAF-12 (Strongyloides stercoralis). actives 1% (n = 370,000). activation, % at 6.8 µM;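 active means activation above the mean over all tested compounds plus 3 SD, cut at about 0.9% in these data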;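 further: 0% = DMSO-only wells and 100% = 3 µM delta7-dafachronic acid wells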
DAX1 inh-1: DAX1 (NR0B1) inhibitors, primary screen, cell-based, HEK293, Gal4-DAX1, luciferase luminescence; Nuclear receptor subfamily 0 group B member 1 (Homo sapiens), P51843; HEK293 Gal4-DAX1 luciferase reporter; inhibition, % at 6.75 µM; actives 0.99% (n = 340,000);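 active means inhibition above the mean over all tested compounds plus 3 SD, cut at about 4.2% in these data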;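 further: 0% = DAX1-transfected cells with DMSO and 100% = empty-vector control cells with DMSO; inhibition shows as a rise in luminescence from relieved DAX1 repression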
Target sequence (P51843 207-470 limits assumed): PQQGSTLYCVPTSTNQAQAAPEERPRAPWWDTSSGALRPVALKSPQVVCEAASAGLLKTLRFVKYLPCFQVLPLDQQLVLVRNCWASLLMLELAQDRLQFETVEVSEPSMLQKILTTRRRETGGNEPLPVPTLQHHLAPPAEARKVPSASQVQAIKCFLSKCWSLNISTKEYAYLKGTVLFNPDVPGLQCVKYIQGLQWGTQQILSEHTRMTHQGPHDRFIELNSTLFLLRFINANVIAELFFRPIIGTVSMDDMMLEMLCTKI
hcDAF12 agonist: H. contortus DAF-12 nuclear receptor activators, primary screen, cell-based, luminescence, HEK293, lit1-tk-luc reporter; HEK293 hcDAF-12 lit1-tk-luc reporter; 0% DMSO, 100% Δ7-dafachronic acid; activation, % at 6.8 µM; actives 1.4% (n = 370,000);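 active means activation above the mean of all tested compounds plus 3 SD, cut at about 5.5% in these data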;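 further: 100% = response to 3 µM Δ7-dafachronic acid high control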
hgDAF12 agonist: H. glycines DAF-12 receptor agonists, primary screen, cell-based, luminescence, HEK293, GAL4 fusion, UAS-luciferase; HEK293 GAL4-hgDAF12 UAS-luciferase reporter, agonist luminescence; normalized to butyrate control; actives 1.8% (n = 370,000); Nuclear hormone receptor DAF-12 (Heterodera glycines), GAL4 fusion; activation, % at 6.8 µM; AID 687014, 2013;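 active means activation above a cutoff set at the mean of all screened compounds plus 3 SD, cut at about 10% in these data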;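 further: 0% = DMSO wells and 100% = sodium butyrate wells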
DAX1 inh-2: DAX1 (NR0B1) inhibitors on StAR promoter, primary screen, cell-based, luminescence, SF-1 (NR5A1), full-length DAX-1 | HEK293T StAR-luciferase reporter, SF-1/DAX-1 repression relief | inhibition, % at 6.8 µM | actives 1.1% (n = 370,000);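 active means inhibition above the mean over all tested compounds plus 3 SD, cut at about 3.6% in these data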;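 further: 0% = DAX-1 cells with DMSO and 100% = cells lacking DAX-1 with DMSO; higher inhibition means more luminescence from relief of DAX-1 repression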
DAX1 inh confirm: DAX1 (NR0B1) inhibitors relieving SF-1 repression, confirmation, cell-based, luminescence, HEK293T, full-length DAX-1, SF-1 activated StAR promoter. shares compounds with DAX1 inh-2. HEK293T StAR-promoter luciferase reporter, SF-1/DAX-1 repression. inhibition, % at 6.8 µM. actives 87% (n = 2,400). AID 652134, 2013;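 active means inhibition above the average of every tested compound plus 3 SD, cut at about 3.8% in these data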;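 further: 0% = DAX-1 cells with DMSO and 100% = no DAX-1 control cells with DMSO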
SF1 AF2mut Luc: StAR reporter signal changes without DAX1, counter-screen for DAX1 inhibitor project, cell-based, luminescence, AF-2 mutant SF-1, transactivation; HEK293 StAR-luciferase, SF-1 AF2 mutant; inhibition, % at 6.8 µM; shares compounds with DAX1 inh-2; actives 78% (n = 2,400);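 active means inhibition above the mean of all tested compounds plus 3 SD, cut at about 3% in these data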;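 further: 0% = DAX-1 transfected cells with DMSO and 100% = cells without DAX-1 with DMSO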
LXR ag: LXR agonists, Gal4 luciferase reporter, confirmation, counter-screen for hcDAF-12 agonist project, cell-based, luminescence, HEK293, H. contortus campaign. activation, % at 6.8 µM. AID 743027, 2013. 3,400 tested, under 10 active. HEK293 Gal4-LXR tk-luc reporter, 24 h; normalized: DMSO 0%, positive control 100%. shares compounds with hcDAF12 agonist;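 active means mean percent activation of the reporter above a cutoff set as the average over tested compounds plus their standard deviation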
hcDAF12 ag: H. contortus DAF-12 receptor agonists, confirmation, cell-based, luminescence, HEK293, lit1-tk-luc, triplicate. shares compounds with hcDAF12 agonist. HEK293 hcDAF-12 lit1-tk-luc reporter; % of Δ7-dafachronic acid response. activation, % at 6.8 µM. actives 61% (n = 3,400);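 active means mean activation across triplicate tests above the threshold derived from the earlier primary screen, cut at about 5.5% in these data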;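 further: 0% = DMSO only wells and 100% = 3 µM Δ7-dafachronic acid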
hgDAF12 ag: H. glycines DAF-12 receptor agonists, confirmation, cell-based, luminescence, HEK293, GAL4-LBD fusion. activation, % at 6.8 µM. HEK293 GAL4-hgDAF12 luciferase reporter, agonist mode; percent of butyrate response. actives 80% (n = 3,300). shares compounds with hgDAF12 agonist;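 active means mean activation over triplicate wells above the hit cutoff derived from the earlier primary screen, cut at about 11% in these data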;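 further: 0% = DMSO low control and 100% = 2 mM sodium butyrate high control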
LXR ag 2: LXR agonists, Gal4 luciferase reporter, confirmation, counter-screen for hgDAF-12 agonist project, cell-based, luminescence, HEK293, H. glycines campaign; 24 h; 3,300 tested, under 10 active; activation, % at 6.8 µM; AID 743051, 2013; shares compounds with hgDAF12 agonist;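 active means mean activation of the triplicate above a set limit carried over from the primary screen, none filed active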
* marks the source's active call; other numbers are inactive results; . = no result shown. An excerpt weighted towards active compounds, which were near 4.1% of everything screened.

SMILES	ssDAF12 agonist	DAX1 inh-1	hcDAF12 agonist	hgDAF12 agonist	DAX1 inh-2	DAX1 inh confirm	SF1 AF2mut Luc	LXR ag	hcDAF12 ag	hgDAF12 ag	LXR ag 2
CC(C)Cc1cc(C(=O)NCc2cccnc2)no1	-1	2	1	10	3	.	.	.	.	.	.
CC(C)c1ccc(Nc2ncccc2C(=O)O)cc1	0	2	6.0*	22*	6.4*	15*	7.4*	.	.	21*	1
CC1CN(C2CCCCC2)C(=O)NC1=O (configuration not stated)	0	0	0	-1	0	.	.	.	.	.	.
Cc1ccccc1N1CCN(C(=O)COc2cc(=O)n(C)c3ccccc23)CC1	0	.	-4	1	0	.	.	.	.	.	.
Cc1ccc(C(=O)C(C)OC(=O)c2ccccc2[N+](=O)[O-])cc1 (configuration not stated)	0	1	4	18*	6.1*	15*	9.8*	.	.	15*	1
O=C(Nc1ccc(N2CCCC2)cc1)c1ccc(Br)o1	1	1	9.2*	16*	6.0*	12*	6.0*	2	7.9*	17*	1
Cc1nc2cc(NC(=O)NCc3ccc4c(c3)OCO4)ccc2o1	-1	1	-2	3	0	.	.	.	.	.	.
CC(C)c1cc(C(=O)NCc2ccco2)no1	-1	0	0	6	2	.	.	.	.	.	.
CC(C)c1ccc(/C=C/C(=O)Nc2nncs2)cc1	1	0	13*	19*	5.5*	14*	4.8*	2	6.3*	18*	1
O=S(=O)(CC1NCc2cc(F)ccc21)NCc1ccccc1 (configuration not stated)	-1	.	1	0	-1	.	.	.	.	.	.
CCCc1cc(C(=O)Nc2ccc(C)cc2)no1	1	1	6.2*	17*	5.2*	8.7*	7.3*	.	.	13*	1
CC(=O)N/C(N)=N/c1nc(=O)c2ccccc2s1	0	3	1	3	1	.	.	.	.	.	.
CN(C(=O)/C=C/c1cnc2ccccc2c1)C1CCCCC1	0.9*	-1	8.1*	17*	7.8*	17*	9.9*	1	6.3*	15*	1
CCc1nnc(NC(=O)CCC(=O)Nc2ccccc2)s1	-1	1	1	0	1	.	.	.	.	.	.
O=C(NCCOc1ccccc1F)c1ccc2c(=O)n3c(nc2c1)CCC3	0	1	5	16*	8.5*	7.8*	4.5*	.	.	12*	1
CCOc1cccc(-c2cnc3cccnn23)c1	0	.	1	21*	6.1*	7.1*	5.1*	.	.	16*	0
O=C(/C=C\Nc1ccc(Br)cc1)c1cccnc1	1	1	8.3*	18*	5.9*	16*	9.3*	1	6.5*	16*	1
Cc1ccc2nc(-c3ccc(NC(=O)CNC4CC4)cc3)sc2c1	2.4*	4	5	21*	5.7*	14*	7.0*	.	.	15*	1
Cc1ccc2nc(-c3ccc(NC(=O)CN4C(=O)c5ccccc5C4=O)cc3)sc2c1	2.2*	2	14*	19*	5.4*	15*	7.4*	1	8.3*	16*	1
S=C(Nc1ccccc1)OCCN1CCCC12CCC(c1ccccc1)CC2 (configuration not stated)	-1	.	1	2	.	.	.	.	.	.	.
COc1ccc(C=C(C(C)=O)C(=O)c2ccccc2)cc1	-1	.	-1	4	-2	.	.	.	.	.	.
OC(c1ccc(F)cc1)c1nc(-c2cnc3ccccc3c2)cs1 (configuration not stated)	1	.	6.6*	16*	5.1*	11*	8.1*	1	7.9*	19*	1
O=C(NCCc1cn2ccsc2n1)C1CCCCC1	-1	2	1	1	0	.	.	.	.	.	.
O=Cc1ccc(OCC(=O)N2CCc3ccccc32)c(Br)c1	0	0	2	7	2	.	.	.	.	.	.
COc1ccc(/C=C/C(=O)N(C)C2CCCCC2)cc1Br	-1	3	-1	6	0	.	.	.	.	.	.
